Assay results published in PubChem BioAssay (NCI).
About 83,000 compounds went through this panel and 20% of them were active in at least one assay; those are over-represented in the sample as a whole.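 Method: cells in 96-well plates; compound added at one concentration; 48 h incubation; percent growth measured; values under 10 scored active.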 Values without a mark were called inactive. The source made the active and inactive calls.

Key:
Experiment in all cases: NCI-60 one-dose screen, 48 h (100 = growth as untreated, 0 = no growth, -100 = all killed)
Conditions in all cases: 10 µM unless noted
HCT-15 colon = tested on: HCT-15 colon
HT29 colon = tested on: HT29 colon
SNB-75 CNS = tested on: SNB-75 CNS
U251 CNS = tested on: U251 CNS
PC-3 prostate = tested on: PC-3 prostate
SK-MEL-5 melanoma = tested on: SK-MEL-5 melanoma
UACC-62 melanoma = tested on: UACC-62 melanoma
SK-MEL-28 melanoma = tested on: SK-MEL-28 melanoma
SK-MEL-2 melanoma = tested on: SK-MEL-2 melanoma
EKVX NSCLC = tested on: EKVX NSCLC
SN12C renal = tested on: SN12C renal
UO-31 renal = tested on: UO-31 renal
TK-10 renal = tested on: TK-10 renal
ACHN renal = tested on: ACHN renal
CAKI-1 renal = tested on: CAKI-1 renal
A498 renal = tested on: A498 renal
CCRF-CEM leukemia = tested on: CCRF-CEM leukemia
MOLT-4 leukemia = tested on: MOLT-4 leukemia
LOX IMVI melanoma = tested on: LOX IMVI melanoma
SNB-19 CNS = tested on: SNB-19 CNS

SMILES	growth (HCT-15 colon)	growth (HT29 colon)	growth (SNB-75 CNS)	growth (U251 CNS)	growth (PC-3 prostate)	growth (SK-MEL-5 melanoma)	growth (UACC-62 melanoma)	growth (SK-MEL-28 melanoma)	growth (SK-MEL-2 melanoma)	growth (EKVX NSCLC)	growth (SN12C renal)	growth (UO-31 renal)	growth (TK-10 renal)	growth (ACHN renal)	growth (CAKI-1 renal)	growth (A498 renal)	growth (CCRF-CEM leukemia)	growth (MOLT-4 leukemia)	growth (LOX IMVI melanoma)	growth (SNB-19 CNS) [%]
COc1ccc2[nH]cc(-c3cc4nc(-c5cn(C)c6ncccc56)cc(N)n4n3)c2c1	-25.1% (active)	-59.1% (active)	51.8%	-42.4% (active)	9.79% (active)	-56.5% (active)	85.9%	82.6%	97.2%	55.1%	26.2%	12.3%	78.1%	7.66% (active)	-65.2% (active)	116%	-34.3% (active)	-9.04% (active)	–	–
COc1cc2cc(C(=O)N3C[C@@H](CCl)c4c3cc(OC(=O)N(CCC(=O)N3CCN(C)CC3)[C@H]3CCSSC3)c3ccccc43)[nH]c2c(OC)c1OC	-52.1% (active)	-49.4% (active)	-68.7% (active)	-68% (active)	-4.51% (active)	-86.3% (active)	-91.8% (active)	-94.1% (active)	-85% (active)	-67.7% (active)	-10.3% (active)	-26.9% (active)	8.66% (active)	-6.81% (active)	13.7%	–	32%	-9.57% (active)	-99.5% (active)	–
N/C(=N\c1nc2ccccc2s1)NC(=O)Nc1ccccc1F	25.7%	5.46% (active)	-0.749% (active)	11.2%	33.3%	-0.0152% (active)	25.3%	57.3%	11%	37%	26.4%	34.3%	38.4%	47.8%	18.6%	78.4%	5.96% (active)	21.1%	27%	–
COc1ccc2c(c1)C(Sc1ccc(Cl)cc1)c1c(nc(N)c(C#N)c1N)O2 (stereo unspecified)	58.9%	75.2%	36.9%	51.9%	20%	36.5%	64.3%	99.8%	–	43.8%	55.7%	26.5%	99.1%	60.1%	51.9%	84.4%	-10.6% (active)	-1.37% (active)	-2.6% (active)	–
COc1ccc2[nH]c(O)c(N=NC(=O)c3ccc4nc(-c5ccc(Cl)cc5)[nH]c4c3)c2c1	105%	86.1%	93.8%	–	58.9%	96.2%	–	37.2%	109%	90.1%	70.7%	95.6%	111%	104%	93.6%	166%	25.7%	15.7%	24.6%	29.6
O=C(Cn1c(-c2ccccc2)nc2ccccc21)N=Nc1c(O)[nH]c2ccc(Cl)cc12	7.61% (active)	2.44% (active)	-49.5% (active)	13.4%	21.7%	10.7%	-2.77% (active)	-51% (active)	17.6%	9.78% (active)	5.72% (active)	1.39% (active)	28.5%	-47.3% (active)	13%	–	31.8%	27.4%	8.05% (active)	–
Cc1ccc(Cl)cc1NC(=O)N/C(N)=N/c1nc2ccccc2s1	-22.4% (active)	-69.5% (active)	-4.17% (active)	-43.8% (active)	2.99% (active)	-56.9% (active)	-11.4% (active)	19.6%	-20.6% (active)	15.8%	-40% (active)	-13% (active)	14.7%	-50.3% (active)	-2.72% (active)	5.76% (active)	-6.91% (active)	-8.52% (active)	-83.3% (active)	–
CN(C)C(=O)c1cc(-c2ccc3ncnc(N4CCc5cc(F)c(Cl)cc54)c3c2)cnc1N	-70.8% (active)	-68.6% (active)	-28.8% (active)	-55.7% (active)	0.623% (active)	-98.9% (active)	-83.7% (active)	0.025% (active)	-86% (active)	-84.3% (active)	-9.32% (active)	-10.3% (active)	-69.4% (active)	2.02% (active)	-76.5% (active)	–	-20.5% (active)	-38.3% (active)	-69.3% (active)	–
